The text below walks through data of PubChem BioAssay (NCI).

Values joined by “and” are separate entries in the source; they are usually repeats but may differ in a detail not shown here. Equal entries are not always repeated. This is part of a sample that, as a whole, favours compounds with a hit. Of some 83,000 tested, about 20% had one in any assay.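 The test compound was applied at a single concentration to cells in 96-well plates for 48 hours, and percent growth was recorded.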 Where a structure was tested more than once in an assay, its records may differ in their call. Active and inactive are the calls of the source. How the source made its calls: active means growth percent below 10; inactive means the rest.

Among the test systems are MOLT-4 leukemia; SR leukemia; RPMI-8226 leukemia; OVCAR-8 ovarian; OVCAR-5 ovarian; OVCAR-4 ovarian; SK-OV-3 ovarian; IGROV1 ovarian; OVCAR-3 ovarian; NCI/ADR-RES ovarian; T-47D breast; BT-549 breast; MDA-MB-435 melanoma; SW-620 colon; MCF7 breast; HCT-116 colon; HCC-2998 colon; KM12 colon; HS 578T breast.
Assay in all cases: NCI-60 one-dose screen, 48 h (100 = growth as untreated, 0 = no growth, -100 = all killed)
Settings in all cases: 10 µM unless noted

Regarding `NC(N)=NC(N)=Nc1ccc(Cl)cc1`, the growth in the test on MOLT-4 leukemia is 93.3% (inactive); in the test on SR leukemia it was 94.9% (inactive); in the test with RPMI-8226 leukemia, 94.2% (inactive); in the test with OVCAR-8 ovarian, 121% (inactive); in the test with OVCAR-5 ovarian, 92.1% (inactive); in the test on OVCAR-4 ovarian it was 96.3% (inactive). The growth in the test with SK-OV-3 ovarian is 110% (inactive); in the test on IGROV1 ovarian, 116% (inactive); in the test with OVCAR-3 ovarian, 105% (inactive); in the test on NCI/ADR-RES ovarian, 113% (inactive); with T-47D breast, 109% (inactive); with BT-549 breast, 104% (inactive). Further, the growth in the test on MDA-MB-435 melanoma is 101% (inactive); in the test with SW-620 colon, 102% (inactive); in the test with MCF7 breast, 103% (inactive); in the test on HCT-116 colon it was 109% (inactive); in the test on HCC-2998 colon it was 107% (inactive); in the test with KM12 colon, 112% (inactive).
`CNC(=O)Oc1ccc(Cl)cc1SSc1cc(Cl)ccc1OC(=O)NC`: the growth is 52.9% (inactive) in the test with MOLT-4 leukemia; 67.7% (inactive) with SR leukemia; 48.1% (inactive) with RPMI-8226 leukemia; 78.8% (inactive) in the test with OVCAR-8 ovarian; 121% (inactive) with OVCAR-5 ovarian; 74.5% (inactive) in the test on OVCAR-4 ovarian. Moreover, the growth in the test on SK-OV-3 ovarian was 104% (inactive); with IGROV1 ovarian, 77.4% (inactive); in the test on OVCAR-3 ovarian it was 54.7% (inactive); with HS 578T breast it was 85.6% (inactive); in the test with T-47D breast it was 57.2% (inactive); in the test on BT-549 breast it was 96.4% (inactive). The growth with MDA-MB-435 melanoma is 75.5% (inactive); with SW-620 colon, 87.2% (inactive); in the test with MCF7 breast, 91.8% (inactive); in the test with HCT-116 colon, 91.2% (inactive); in the test on HCC-2998 colon it was 99.8% (inactive); in the test with KM12 colon, 98.5% (inactive).
Take `O=C1c2ccccc2C(=O)N1N1CC1c1ccccc1` (stereo unspecified): the growth with MOLT-4 leukemia is 83.5% (inactive); with SR leukemia, 77.9% (inactive); with RPMI-8226 leukemia it was 101% (inactive); in the test with OVCAR-8 ovarian it was 112% (inactive); with OVCAR-5 ovarian, 113% (inactive); in the test with OVCAR-4 ovarian, 101% (inactive). In addition, the growth was 102% (inactive) in the test on SK-OV-3 ovarian; 95.4% (inactive) in the test with IGROV1 ovarian; 107% (inactive) in the test on OVCAR-3 ovarian; 104% (inactive) in the test on NCI/ADR-RES ovarian; 89.2% (inactive) in the test on T-47D breast; 99% (inactive) in the test with BT-549 breast. The growth in the test on MDA-MB-435 melanoma was 102% (inactive); in the test on SW-620 colon it was 105% (inactive); in the test with MCF7 breast it was 84.1% (inactive); with HCT-116 colon it was 95.4% (inactive); with HCC-2998 colon it was 103% (inactive); with KM12 colon, 104% (inactive).
For the compound `C=CC[PH+](c1ccccc1)c1ccccc1.C=CC[PH+](c1ccccc1)c1ccccc1.[Pt+2].[S-]c1ncccn1.[S-]c1ncccn1`, the growth in the test on MOLT-4 leukemia is 7.91% (active); with SR leukemia, 13.5% (inactive); in the test on RPMI-8226 leukemia it was 0.618% (active); with OVCAR-8 ovarian, 1.96% (active); in the test with OVCAR-5 ovarian, 14.3% (inactive); with OVCAR-4 ovarian it was 17.6% (inactive). Moreover, the growth was 96.3% (inactive) with SK-OV-3 ovarian; 16.3% (inactive) in the test with IGROV1 ovarian; -24.5% (active) in the test with OVCAR-3 ovarian; 39.6% (inactive) in the test with NCI/ADR-RES ovarian; 2% (active) in the test on T-47D breast; 64% (inactive) with BT-549 breast. For the same compound, the growth in the test on MDA-MB-435 melanoma was -48.1% (active); with SW-620 colon, -4.87% (active); in the test on MCF7 breast it was 17.2% (inactive); in the test with HCT-116 colon, -43.8% (active); in the test on HCC-2998 colon, 97.5% (inactive); in the test on KM12 colon it was 76.7% (inactive).
Turning to `ClCc1ccc(Cl)c(Cl)c1`, the growth in the test on MOLT-4 leukemia was 105% (inactive); in the test with SR leukemia it was 101% (inactive); in the test with RPMI-8226 leukemia, 109% (inactive); in the test with OVCAR-8 ovarian it was 104% (inactive); in the test on OVCAR-5 ovarian, 98.7% (inactive); in the test with OVCAR-4 ovarian, 106% (inactive). In addition, the growth in the test with SK-OV-3 ovarian is 106% (inactive); with IGROV1 ovarian, 94.7% (inactive); with OVCAR-3 ovarian, 114% (inactive); with NCI/ADR-RES ovarian, 106% (inactive); in the test with T-47D breast, 106% (inactive); in the test on BT-549 breast, 104% (inactive). For the same compound, the growth with MDA-MB-435 melanoma is 106% (inactive); with MCF7 breast, 97.2% (inactive); in the test on HCT-116 colon it was 96.1% (inactive); with HCC-2998 colon, 103% (inactive); in the test with KM12 colon, 104% (inactive).
In the case of `CCCCCCCCCCCCCCCCCCn1cc[n+](C)c1`, the growth with MOLT-4 leukemia was 16.8% (inactive) and 9.25% (active); in the test with SR leukemia, 4.33% (active) and 19% (inactive); in the test on RPMI-8226 leukemia it was 93.8% (inactive) and 75.6% (inactive); with OVCAR-8 ovarian it was -20.2% (active) and -37.4% (active); with OVCAR-5 ovarian, -61.5% (active) and -59.7% (active); in the test on OVCAR-4 ovarian, -19.3% (active) and -13.3% (active). The growth in the test with SK-OV-3 ovarian was 4.83% (active) and -9.16% (active); in the test on IGROV1 ovarian, -43.9% (active) and -43.1% (active); in the test on OVCAR-3 ovarian it was -48.7% (active) and -56.3% (active); in the test with HS 578T breast it was -26.1% (active) and -37% (active); in the test with T-47D breast, 35.9% (inactive) and 17% (inactive); with MDA-MB-435 melanoma, -56.4% (active) and -70.8% (active). Besides, the growth in the test with MCF7 breast was -33.8% (active) and 6.12% (active); with HCT-116 colon, -18.2% (active) and -51.5% (active); with HCC-2998 colon it was -80.7% (active) and -80.9% (active); in the test on KM12 colon it was -47.8% (active) and -61.9% (active).
As for `C[C@]12CCc3sc(Nc4ccc(F)cc4F)nc3C1=CC[C@@H]1[C@@H]2CC[C@]2(C)C(=O)CC[C@@H]12`, the growth in the test on MOLT-4 leukemia was 3.63% (active); with SR leukemia, 0.71% (active); in the test on RPMI-8226 leukemia, -20.8% (active); with OVCAR-8 ovarian, 45.2% (inactive); in the test with OVCAR-5 ovarian it was 91.8% (inactive); in the test on OVCAR-4 ovarian, 66.7% (inactive). Moreover, the growth was 84.1% (inactive) in the test on SK-OV-3 ovarian; 62.1% (inactive) in the test on IGROV1 ovarian; -4.15% (active) with OVCAR-3 ovarian; 55.3% (inactive) in the test with HS 578T breast; 48.9% (inactive) in the test with T-47D breast; 59.6% (inactive) in the test on BT-549 breast. Besides, the growth in the test on MDA-MB-435 melanoma is 51.5% (inactive); in the test with SW-620 colon, 7.16% (active); in the test on MCF7 breast it was 14.6% (inactive); in the test with HCT-116 colon, -23.3% (active); in the test with HCC-2998 colon it was 71.6% (inactive); with KM12 colon, 57.1% (inactive).
As to `CC12CCC3C4CCC(=O)C=C4CCC3C1CC1CC(=O)OC12` (stereo unspecified), the growth was 95.6% (inactive) with MOLT-4 leukemia; 90.6% (inactive) in the test with SR leukemia; 94.3% (inactive) with RPMI-8226 leukemia; 97.2% (inactive) with OVCAR-8 ovarian; 107% (inactive) in the test with OVCAR-5 ovarian; 103% (inactive) in the test on OVCAR-4 ovarian. The growth in the test on SK-OV-3 ovarian was 101% (inactive); in the test with IGROV1 ovarian, 96.7% (inactive); with OVCAR-3 ovarian it was 101% (inactive); in the test on HS 578T breast, 95.7% (inactive); with T-47D breast, 101% (inactive); in the test on BT-549 breast it was 107% (inactive). The growth with MDA-MB-435 melanoma is 112% (inactive); in the test on SW-620 colon it was 102% (inactive); with MCF7 breast, 98.7% (inactive); with HCT-116 colon, 97.1% (inactive); in the test on HCC-2998 colon, 110% (inactive); with KM12 colon, 96% (inactive).
